About 2,000 (36%) of roughly 5,500 compounds were called active. Another 18% or so got no clear call; they are omitted. No stated cut-off is given here; in the data, active means normalized growth mostly below about 0.91 (no sharp cut-off); inconclusive means no clear call, values can overlap the other calls; inactive means mostly above about 0.92. This is one part of the list.
Assay: chemical genetic growth profiling, strain panel (AID 1159580);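 further: tested at 20 µM; growth read once vehicle control cultures reached saturation at 30 °C; 1 = growth at the plate median or of vehicle wells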
Conditions: growth OD

Measured: normalized growth

CCC(=O)c1c(O)cc(O)cc1O
inactive: S. cerevisiae deletion strains, locus YKL009W, strain mrt4, stronger effect = lower value 1.03 | S. cerevisiae deletion strains, locus YKL068W, stronger effect = lower value 0.989 | S. cerevisiae deletion strains, locus YKL085W, strain MDH1 (second series), stronger effect = lower value 0.986 | S. cerevisiae deletion strains, locus YKL085W, strain MDH1, stronger effect = lower value 0.986 | S. cerevisiae deletion strains, locus YKL160W, strain elf1, stronger effect = lower value 0.972 | S. cerevisiae deletion strains, locus YKL190W, strain CNB1, stronger effect = lower value 1 | S. cerevisiae deletion strains, locus YKR001C, strain vps1, stronger effect = lower value 0.959 | S. cerevisiae deletion strains, locus YKR026C, strain gcn3, stronger effect = lower value 0.992 | S. cerevisiae deletion strains, locus YKR091W, strain srl3, stronger effect = lower value 0.988 | S. cerevisiae deletion strains, locus YLL001W, strain dnm1, stronger effect = lower value 0.99 | S. cerevisiae deletion strains, locus YLL026W, stronger effect = lower value 0.999 | S. cerevisiae deletion strains, locus YLL041C, strain sdh2, stronger effect = lower value 0.985 | S. cerevisiae deletion strains, locus YLR027C, strain aat2, stronger effect = lower value 0.987 | S. cerevisiae deletion strains, locus YLR039C, strain RIC1, stronger effect = lower value 0.938 | S. cerevisiae deletion strains, locus YLR058C, strain SHM2, stronger effect = lower value 1 | S. cerevisiae deletion strains, locus YLR102C, strain apc9, stronger effect = lower value 0.979 | S. cerevisiae deletion strains, locus YLR113W, strain HOG1, stronger effect = lower value 0.974 | S. cerevisiae deletion strains, locus YLR221C, strain rsa3, stronger effect = lower value 1.01 | S. cerevisiae deletion strains, locus YLR258W, strain gsy2, stronger effect = lower value 0.996 | S. cerevisiae deletion strains, locus YLR262C, strain YPT6 (second series), stronger effect = lower value 1.01 | S. cerevisiae deletion strains, locus YLR262C, strain YPT6, stronger effect = lower value 0.991 | S. cerevisiae deletion strains, locus YLR268W, strain sec22, stronger effect = lower value 0.968 | S. cerevisiae deletion strains, locus YLR320W, strain mms22, stronger effect = lower value 1.01 | S. cerevisiae deletion strains, locus YLR330W, strain CHS5, stronger effect = lower value 1 | S. cerevisiae deletion strains, locus YLR342W, strain FKS1 (second series), stronger effect = lower value 1 | S. cerevisiae deletion strains, locus YLR342W, strain FKS1, stronger effect = lower value 0.978 | S. cerevisiae deletion strains, locus YLR357W, strain rsc2, stronger effect = lower value 0.968 | S. cerevisiae deletion strains, locus YLR370C, strain arc18, stronger effect = lower value 0.981 | S. cerevisiae deletion strains, locus YLR371W, strain rom2, stronger effect = lower value 0.982 | S. cerevisiae deletion strains, locus YLR384C, strain iki3, stronger effect = lower value 0.98 | S. cerevisiae deletion strains, locus YLR418C, strain cdc73, stronger effect = lower value 0.94 | S. cerevisiae deletion strains, locus YML016C, strain PPZ1, stronger effect = lower value 0.999 | S. cerevisiae deletion strains, locus YML032C, strain rad52, stronger effect = lower value 0.981 | S. cerevisiae deletion strains, locus YML120C, strain ndi1, stronger effect = lower value 0.991 | S. cerevisiae deletion strains, locus YML124C, strain tub3, stronger effect = lower value 0.978 | S. cerevisiae deletion strains, locus YMR058W, strain fet3, stronger effect = lower value 0.978 | S. cerevisiae deletion strains, locus YMR078C, strain ctf18, stronger effect = lower value 0.976 | S. cerevisiae deletion strains, locus YMR125W, strain sto1, stronger effect = lower value 0.985 | S. cerevisiae deletion strains, locus YMR129W, stronger effect = lower value 0.988 | S. cerevisiae deletion strains, locus YMR205C, strain PFK2, stronger effect = lower value 0.998 | S. cerevisiae deletion strains, locus YMR223W, strain ubp8, stronger effect = lower value 0.978 | S. cerevisiae deletion strains, locus YMR231W, strain pep5, stronger effect = lower value 0.991 | S. cerevisiae deletion strains, locus YMR263W, strain SAP30, stronger effect = lower value 1.01 | S. cerevisiae deletion strains, locus YMR307W, strain GAS1, stronger effect = lower value 1.01 | S. cerevisiae deletion strains, locus YNL067W, strain RPL9B, stronger effect = lower value 1.01 | S. cerevisiae deletion strains, locus YNL071W, strain lat1, stronger effect = lower value 0.995 | S. cerevisiae deletion strains, locus YNL128W, strain TEP1, stronger effect = lower value 1.01 | S. cerevisiae deletion strains, locus YNL153C, strain GIM3, stronger effect = lower value 1.02 | S. cerevisiae deletion strains, locus YNL183C, strain NPR1, stronger effect = lower value 0.953 | S. cerevisiae deletion strains, locus YNL209W, strain ssb2, stronger effect = lower value 0.992 | S. cerevisiae deletion strains, locus YNL233W, strain BNI4, stronger effect = lower value 0.988 | S. cerevisiae deletion strains, locus YNL248C, strain rpa49, stronger effect = lower value 1 | S. cerevisiae deletion strains, locus YNL250W, strain rad50, stronger effect = lower value 0.981 | S. cerevisiae deletion strains, locus YNL271C, strain bni1, stronger effect = lower value 0.979 | S. cerevisiae deletion strains, locus YNL298W, strain CLA4, stronger effect = lower value 0.973 | S. cerevisiae deletion strains, locus YNL307C, strain MCK1, stronger effect = lower value 0.991 | S. cerevisiae deletion strains, locus YNL322C, strain KRE1 (second series), stronger effect = lower value 0.97 | S. cerevisiae deletion strains, locus YNL322C, strain KRE1, stronger effect = lower value 1.01 | S. cerevisiae deletion strains, locus YNR049C, strain mso1, stronger effect = lower value 0.987 | S. cerevisiae deletion strains, locus YNR052C, strain pop2, stronger effect = lower value 0.983 | S. cerevisiae deletion strains, locus YOL006C, strain TOP1, stronger effect = lower value 1.12 | S. cerevisiae deletion strains, locus YOL012C, strain htz1 0.785 | S. cerevisiae deletion strains, locus YOL147C, strain pex11, stronger effect = lower value 0.97 | S. cerevisiae deletion strains, locus YOR001W, strain rrp6, stronger effect = lower value 1.02 | S. cerevisiae deletion strains, locus YOR061W, strain CKA2, stronger effect = lower value 1.01 | S. cerevisiae deletion strains, locus YOR069W, strain VPS5, stronger effect = lower value 1 | S. cerevisiae deletion strains, locus YOR070C, strain gyp1, stronger effect = lower value 0.985 | S. cerevisiae deletion strains, locus YOR080W, strain dia2, stronger effect = lower value 0.981 | S. cerevisiae deletion strains, locus YOR083W, strain WHI5, stronger effect = lower value 0.983 | S. cerevisiae deletion strains, locus YOR106W, strain vam3, stronger effect = lower value 0.987 | S. cerevisiae deletion strains, locus YOR136W, strain idh2, stronger effect = lower value 0.984 | S. cerevisiae deletion strains, locus YOR144C, strain elg1, stronger effect = lower value 0.986 | S. cerevisiae deletion strains, locus YOR184W, strain ser1, stronger effect = lower value 0.992 | S. cerevisiae deletion strains, locus YOR231W, strain MKK1, stronger effect = lower value 1.01 | S. cerevisiae deletion strains, locus YOR265W, strain rbl2, stronger effect = lower value 0.982 | S. cerevisiae deletion strains, locus YOR270C, strain vph1, stronger effect = lower value 1.04 | S. cerevisiae deletion strains, locus YOR290C, strain snf2, stronger effect = lower value 0.973 | S. cerevisiae deletion strains, locus YOR316C, strain cot1, stronger effect = lower value 0.984 | S. cerevisiae deletion strains, locus YPL051W, strain arl3, stronger effect = lower value 0.973 | S. cerevisiae deletion strains, locus YPL055C, strain LGE1, stronger effect = lower value 1.02 | S. cerevisiae deletion strains, locus YPL078C, strain atp4, stronger effect = lower value 0.996 | S. cerevisiae deletion strains, locus YPL106C, strain sse1, stronger effect = lower value 0.938 | S. cerevisiae deletion strains, locus YPL240C, strain hsp82, stronger effect = lower value 0.991 | S. cerevisiae deletion strains, locus YPL241C, strain CIN2, stronger effect = lower value 0.996 | S. cerevisiae deletion strains, locus YPL256C, strain CLN2, stronger effect = lower value 0.997 | S. cerevisiae deletion strains, locus YPR119W, strain clb2, stronger effect = lower value 0.971 | S. cerevisiae deletion strains, locus YPR141C, strain kar3, stronger effect = lower value 0.974 | S. cerevisiae deletion strains, locus YPR163C, strain tif3, stronger effect = lower value 0.991 | S. cerevisiae deletion strains, locus YPR167C, strain met16, stronger effect = lower value 0.98 | S. cerevisiae deletion strains, strain wtn01, stronger effect = lower value 0.978 | S. cerevisiae strains, strain wild type, stronger effect = lower value 1.01

— PubChem BioAssay AID1159580 (chemical genetic matrix, 2015)
